Laboratory results published in PubChem BioAssay AID1159580 (chemical genetic matrix, 2015).
The whole screen tested about 5,500 compounds, of which about 2,000 (36%) were called active. Inconclusive results (about 18%) are left out. No stated cut-off is given here; in the data, active means normalized growth mostly below about 0.91 (no sharp cut-off); inconclusive means no clear call, values can overlap the other calls; inactive means mostly above about 0.92. This is one part of the list.

Test: chemical genetic growth profiling, strain panel (AID 1159580);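 further: tested at 20 µM; growth read once vehicle control cultures reached saturation at 30 °C; 1 = growth at the plate median or of vehicle wells; lower values mean less growth of the strain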
Conditions: S. cerevisiae deletion strains, growth OD

Measured: normalized growth

CC1C(c2ccccc2)OCCN1CN1C(=O)c2ccccc2C1=O (stereo unspecified)
inactive: locus YAL013W, strain DEP1, hits give low values 1.02 | locus YBR229C, strain ROT2, hits give low values 0.985 | locus YDL101C, strain DUN1, hits give low values 1.01 | locus YDL134C, strain PPH21, hits give low values 1.01 | locus YDR150W, strain NUM1, hits give low values 0.99 | locus YEL061C, strain CIN8, hits give low values 0.98 | locus YGR078C, strain PAC10, hits give low values 1.01 | locus YHR030C, strain SLT2, hits give low values 1.02 | locus YHR087W, strain rtc3, hits give low values 0.993 | locus YJR043C, strain POL32, hits give low values 1.01 | locus YJR075W, strain HOC1, hits give low values 0.98 | locus YKL190W, strain CNB1, hits give low values 0.987 | locus YLR039C, strain RIC1, hits give low values 1.05 | locus YLR058C, strain SHM2 (second series), hits give low values 1 | locus YLR085C, strain ARP6, hits give low values 0.969 | locus YLR262C, strain YPT6, hits give low values 1.07 | locus YML094W, strain GIM5, hits give low values 0.975 | locus YMR219W, strain ESC1, hits give low values 0.996 | locus YMR263W, strain SAP30, hits give low values 0.991 | locus YNL153C, strain GIM3, hits give low values 0.992 | locus YNL298W, strain CLA4 (second series), hits give low values 1 | locus YNL322C, strain KRE1, hits give low values 0.993 | locus YNR030W, strain Alg12, hits give low values 1.01 | locus YPL055C, strain LGE1, hits give low values 0.991 | locus YPL241C, strain CIN2, hits give low values 0.98 | locus YPR135W, strain CTF4, hits give low values 1.06
